Source: PubChem
This is a sample that favours compounds with a hit; in the whole collection about 3.1% have one here.
TRb-SRC2 inh: inhibitors of human thyroid hormone receptor beta-SRC2 interaction | P10828 | TRbeta-SRC2 peptide binding, fluorescence polarization; receptor liganded with 1 µM T3 | Potency, µM (series often up to 106 µM), without a hit: at the top dose activity change, negative = inhibition, most hits filed as inhibitors | actives 0.065% (n = 280,000) | AID 1469;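 note: plate controls were bound peptide for no effect and peptide without receptor for full effect; nearly all actives have a fitted effect of over 50% in size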
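Fluorescence polarization of 20 nM Texas Red SRC2 peptide with 0.6 uM human TRb ligand-binding domain, in Tris buffer with 1uM T3 and 5% DMSO. Incubated 5 hr ambient; normalized to unbound and bound controls.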
Tau fibril ThT: blocks human tau fibril formation measured by thioflavin T | AID 1460 | recombinant tau K18 P301L, heparin-induced fibrillization, ThT fluorescence | Potency, µM (doses to about 57.4 µM), inactives show top-dose activity, negative = inhibition, hits mostly inhibitors | actives 2.1% (n = 270,000); note: nearly all actives have a fitted effect of over 55% in size
Target sequence (P10636 561-689 P618L limits assumed): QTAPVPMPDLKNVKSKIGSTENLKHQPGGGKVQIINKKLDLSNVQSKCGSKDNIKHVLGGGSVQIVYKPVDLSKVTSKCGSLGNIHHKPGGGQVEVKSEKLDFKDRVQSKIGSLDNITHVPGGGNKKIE
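K18 P301L tau (15 uM + 0.24 uM Alexa 594-tagged), heparin 20 uM, NaOAc pH 7, 6 h 37 C; ThT 30 uM, 1 h RT, ex 450/em 510 nm.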
TR SRC2 fluor cs: Texas Red fluorescence interference in TRb-SRC2 counter-screen; TRb/SRC2 Texas Red total fluorescence interference; Potency, µM (doses to about 106 µM), without a hit: top-dose fluorescence change, negative = quenching; AID 1479; actives 0.29% (n = 280,000); active = well fitted curve in either direction with a large enough effect; inconclusive = small, poorly fitted or top-dose-only effect
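Human TRβ ligand-binding domain (0.6 uM) and Texas Red SRC2 peptide (20 nM) in Tris buffer with 1 uM T3 and 5% DMSO were incubated with pinned compound for 5 hr at ambient temperature. Total fluorescence was computed as S + 2P (555/632 nm).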
Tau fibril FP: tau fibrillization inhibition (FP); actives 0.39% (n = 280,000); P10636; K18 P301L tau heparin fibrillization, Alexa594 FP, 6 h; Potency, µM (titrated, usually from 57.7 µM), inactives show top-dose activity, negative = inhibition, usual class: inhibitors; note: nearly all actives have a fitted effect of over 55% in size
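K18 P301L tau (15 uM unlabeled/0.24 uM Alexa 594-labeled, final) + compound + heparin 20 uM final; 100 mM NaOAc pH 7; 6 hr 37 C; ThT 30 uM final added, 1 hr RT; FP ex 555/em 632 nm.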
Tau fluor cs: counter-screen for tau fibril formation inhibitors; Potency, µM (doses to about 57.7 µM), for inactives: at the top dose activity change, negative = decrease; AID 1463; tau K18 P301L (four-repeat tau fragment) Alexa594 fluorescence, heparin fibrillization; actives 0.93% (n = 280,000); note: nearly all actives have a fitted effect of over 55% in size
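Human K18 P301L tau (15 uM unlabeled plus 0.24 uM Alexa 594-labeled, final) in 100 mM sodium acetate pH 7 was mixed with compound and 20 uM heparin and incubated 6 hr at 37 C.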
* marks the source's active call; other numbers are inactive results; ? = inconclusive; . = no result given; ! = not active in a repeat; [ ] = remark or other dose. Unless noted, calls come from the whole dose curve; as a rule, active = well fitted curve in the direction sought with a large enough effect; inconclusive = small, poorly fitted or top-dose-only effect, or another doubt; inactive = no such curve, though single readings can be large; an effect the other way counts as inactive or inconclusive. Unless noted, % is set by controls: 0 for no effect and ±100 for the full control effect; potency is the fitted concentration of half-maximal effect.

SMILES | TRb-SRC2 inh | Tau fibril ThT | TR SRC2 fluor cs | Tau fibril FP | Tau fluor cs
O=C1NC(=O)N(Cc2ccccc2)C(=O)/C1=C\c1ccco1 | 4% | ? | 4% | -5% | -4%
COc1ccc(Nc2nc(N)nc(CSc3nc4ccccc4s3)n2)cc1 | -1% | ? | -3% | -1% | 16µM*[quencher]
CC1(C)CON(Cc2ccccc2Cl)C1=O | -8%[201 µM] | . | -15%[201 µM] | . | .
[O-]/[N+](=C/c1cccnc1)c1ccc(Br)cc1 | 2% | 28µM* | -3% | ? | -20%
CN1CCN(c2ccc(C=O)cc2)CC1 | 2% | 0% | 1% | 3% | -3%
COC1=CC23CCCN2CCc2cc4c(cc2C3C1O)OCO4 (stereo not drawn) | 2% | 35µM* | -2% | ? | ?
CCCCN1C(=O)/C(=C/C=C/c2ccco2)C(=O)NC1=S | ? | 16µM* | 18% | ? | -30%
CCC(C)c1ccc(O)cc1 (stereo not drawn) | -4%[201 µM] | . | -2%[201 µM] | . | .
CCCCCCCCCCCCCCC(Br)C(=O)O (stereo not drawn) | 6%[201 µM] | . | -2%[201 µM] | . | .
CN1C(=O)C(Cc2cccc3ccccc23)C(=O)N(C)C1=O | -10% | 25µM* | 3% | ? | -20%
O=C(N=Nc1c(O)[nH]c(=O)[nH]c1=O)C1COc2ccccc2O1 (stereo not drawn) | 5% | 28µM* | 0% | ? | -11%
CSC1=N[C@@](C)(c2ccccc2)C(=O)N1Nc1ccccc1 | 1%[201 µM] | . | -2%[201 µM] | . | .
CN1C[C@H](C(=O)N[C@]2(C)O[C@@]3(O)C4CCCN4C(=O)[C@H](Cc4ccccc4)N3C2=O)C[C@@H]2c3cccc4[nH]cc(c34)C[C@H]21 (stereo partly drawn) | 0% | ? | -7% | 4% | 13µM*[quencher]
Cc1cc(C=C2C(=O)N(C)C(=S)N(C)C2=O)c(C)n1C1CCCC1 | 0% | 25µM* | 5% | ? | ?
CCOP(=O)(NC(C)C)Oc1ccc(S(C)=O)c(C)c1 (stereo not drawn) | 0%[201 µM] | . | 1%[201 µM] | . | .
CCNS(=O)(=O)C(F)(F)C(F)(F)C(F)(F)C(F)(F)C(F)(F)C(F)(F)C(F)(F)C(F)(F)F | -1%[201 µM] | . | -2%[201 µM] | . | .
Cc1nonc1OCCNc1ccc([N+](=O)[O-])c2cccnc12 | -1% | 7.1µM* | -2% | -11% | ?
C[N+]1(C)CCCCC1 | -2%[201 µM] | . | 2%[201 µM] | . | .
COc1cc2c(cc1O)-c1c(O)c(OC)cc3c1[C@H](C2)N(C)CC3 | -6% | 28µM* | -4% | ? | ?
c1ccc2cc(CC3=NCCN3)ccc2c1 | 10% | -4% | 1% | -3% | -12%
COc1ccc(-c2cnnn2-c2ccc(NC(=O)c3ccc(S(=O)(=O)N(C)C)cc3)cc2)cc1 | 1% | 1% | -2% | -14% | ?
Oc1cccc2nc3ccccc3nc12 | -12% | 16µM* | -6% | -11% | -21%
O=c1[nH]c(O)c(N=Nc2ccc3c(c2)OCCO3)c(=O)[nH]1 | -1% | 5.6µM* | -4% | 11% | -8%
O=[N+]([O-])c1ccc(N2CCCNCC2)c2ncccc12 | 8% | ? | -1% | 1% | -4%
Clc1ccc(C(Cl)(Cl)Cl)cc1 | 2%[201 µM] | . | -5%[201 µM] | . | .
SMILES | TRb-SRC2 inh | Tau fibril ThT | TR SRC2 fluor cs | Tau fibril FP | Tau fluor cs
Cn1c(O)c(N=Nc2cccc(S(=O)(=O)N3CCOCC3)c2)c(=O)n(C)c1=O | 5% | 5% | 0% | 9% | 6%
CCC(C)(c1ccc(O)cc1)c1ccc(O)cc1 | 1%[201 µM] | . | -1%[201 µM] | . | .
C=C(C)C(=O)OCC(CC)CCCC (stereo not drawn) | 0%[201 µM] | . | -6%[201 µM] | . | .
COC(=O)C[C@@](O)(CCC(C)(C)O)C(=O)O[C@@H]1C(OC)=C[C@]23CCCN2CCc2cc4c(cc2[C@@H]13)OCO4 | 9% | . | 3% | . | .
O=c1[nH]c(O)c(Cc2ccc3c(c2)OCO3)c(=O)[nH]1 | 1% | . | -1% | 15% | ?
CC(C)OC(=O)Nc1cccc(Cl)c1 | -1%[201 µM] | -8% | 3%[201 µM] | 8% | -1%
COc1cc2c(cc1OC)-c1c(OC)c(OC)c(OC)c3ccnc(c13)C2=O | 2% | 10µM* | -2% | -2% | -26%
O=C(C[N+]12CCC(CC1)C(OC(=O)c1ccccc1)C2)c1ccc([N+](=O)[O-])cc1 (stereo not drawn) | -4% | -18% | -3% | 8% | -5%
COc1cccc2c1cc([N+](=O)[O-])c1c(C(=O)O)cc3c(c12)OCO3 | -3% | 14µM* | -10% | -2% | ?
